Source: PubChem BioAssay (The Scripps Research Institute Molecular Screening Center)
UHRF1 binding = human UHRF1 methylated DNA binding inhibitors; UHRF1 binding to methylated oligo, TR-FRET; Q96T88; inhibition, % at 4.4 µM; 0.75% of 370,000 active; in the data active means inhibition above about 21%;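 further: UHRF1 SRA domain binding a hemimethylated CpG hairpin DNA probe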
Target sequence (Q96T88 whole entry, looked up, the tested form may be a part): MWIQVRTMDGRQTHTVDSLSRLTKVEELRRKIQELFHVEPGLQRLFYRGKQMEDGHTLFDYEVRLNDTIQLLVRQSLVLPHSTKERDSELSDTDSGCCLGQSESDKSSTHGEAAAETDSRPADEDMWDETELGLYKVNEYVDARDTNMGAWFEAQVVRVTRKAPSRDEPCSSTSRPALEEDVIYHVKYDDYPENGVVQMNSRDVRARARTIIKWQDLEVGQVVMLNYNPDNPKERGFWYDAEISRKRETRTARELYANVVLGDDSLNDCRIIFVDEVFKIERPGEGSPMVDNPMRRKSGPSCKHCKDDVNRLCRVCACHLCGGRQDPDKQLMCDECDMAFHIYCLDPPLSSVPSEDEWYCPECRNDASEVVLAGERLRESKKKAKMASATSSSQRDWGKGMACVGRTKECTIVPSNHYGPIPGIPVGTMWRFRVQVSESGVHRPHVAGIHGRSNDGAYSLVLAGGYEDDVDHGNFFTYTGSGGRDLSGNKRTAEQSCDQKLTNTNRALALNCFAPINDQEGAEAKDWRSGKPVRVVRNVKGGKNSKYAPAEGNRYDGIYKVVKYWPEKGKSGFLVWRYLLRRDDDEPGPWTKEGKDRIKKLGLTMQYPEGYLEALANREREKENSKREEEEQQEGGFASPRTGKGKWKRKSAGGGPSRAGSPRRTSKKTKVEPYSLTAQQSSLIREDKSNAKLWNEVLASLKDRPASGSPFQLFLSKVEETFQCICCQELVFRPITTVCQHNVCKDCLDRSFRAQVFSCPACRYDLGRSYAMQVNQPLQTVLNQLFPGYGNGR
rCAG binder-1 = binds r(CAG) RNA repeats. r(CAG) RNA repeat, TO-PRO-1 dye displacement fluorescence. inhibition, % at 3 µM. 1.3% of 370,000 active;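 active means inhibition above the plate cutoff, the mean of all test compounds on that plate plus 3 SD, cut at about 35% in these data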;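 further: higher means more dye released from RNA so lower well fluorescence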
MBD2 DNA inh = blocks human MBD2 binding to methylated DNA. 0.31% of 370,000 active. inhibition, % at 4.4 µM. TR-FRET, MBD2 binding to methylated oligonucleotide; in the data active means inhibition above about 13%
ABHD5 PLIN5 PPI = inhibitors of human ABHD5-perilipin-5 interaction; 0.78% of 360,000 active; inhibition, % at 4 µM; AID 602281; Q00G26+Q8WTS1; Split G. princeps luciferase complementation, luminescence, 4 h;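 active means inhibition above the mean inhibition across every tested compound plus 3 SD, cut at about 22% in these data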
LEDGF integ inh = blocks HIV-1 LEDGF/p75-dependent DNA integration. 0.64% of 370,000 active. inhibition, % at 3.7 µM. AID 743269. TR-FRET IN-LEDGF/p75 DNA integration, Eu/Cy5;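 active means inhibition above the screen-wide mean plus 3 SD, cut at about 13% in these data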;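 further: signal is the Cy5 over europium emission ratio at 671 and 618 nm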
PRMT1 inh = blocks human protein arginine methyltransferase 1; inhibition, % at 2.79 µM; 1.3% of 370,000 active; recombinant PRMT1, activity-based probe fluorescence polarization;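 active means inhibition above about 21% made by adding two undisclosed values, limit read from the data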
rCAG bind conf = r(CAG) RNA repeat binding, confirmation | shares compounds with rCAG binder-1 | TO-PRO-1 dye displacement fluorescence | inhibition, % at 3 µM | 70% of 4,300 active | AID 652065;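 active means inhibition above a per-plate cutoff, the mean inhibition of sample wells plus 3 SD, cut at about 35% in these data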;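 further: loss of TO-PRO-1 fluorescence as compound displaces dye from 1x1 AA loop RNA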
DNA CAG counter = counter-screen for rCAG RNA binders: DNA CAG dye complex inhibitors; inhibition, % at 3 µM; 94% of 4,300 active; d(CAG) DNA oligo TO-PRO-1 dye displacement, fluorescence; AID 652068; shares compounds with rCAG binder-1;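 active means inhibition above its plate's cutoff, the mean test-well inhibition plus 3 SD, cut at about 4.8% in these data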;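 further: hits displace the dye from DNA and so lower well fluorescence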
dCAG dye DR = disrupts DNA CAG TO-PRO-1 complex in dose response | shares compounds with rCAG binder-1 | 20% of 250 active | DNA CAG/GTC duplex TO-PRO-1 dye displacement fluorescence | AID 686960 | IC50, µM; in the data active means IC50 below about 10 µM
dCAG TOPRO ctr = inhibits DNA CAG/GTC TO-PRO-1 complex, rCAG binder counter-screen; shares compounds with rCAG binder-1; d(CAG) DNA duplex TO-PRO-1 dye displacement, fluorescence; IC50, µM; 80% of 30 active
rCAG binder-2 = r(CAG) repeat RNA binding, TO-PRO-1 displacement; r(CAG) RNA TO-PRO-1 dye displacement, fluorescence; 100% of 30 active; IC50, µM; shares compounds with rCAG binder-1; AID 720651
Each line names hits and unclear results; the compound was inactive in the other large screens (follow-up assays come after a bar, where shown). This is a sample that favours compounds with a hit; in the whole collection about 4.1% have one here. Unless noted, how the calls were made is not given here.

CCOC(=O)c1ccc(N2C(=O)c3n[nH]c(C)c3C2c2ccco2)cc1 (configuration not stated)	none
COc1ccc(C(=O)c2ccc(OC)c(Br)c2)cc1Br	none
CCCSc1nnc(NC(=O)CSc2nc3[nH]c(=O)cc(O)c3s2)s1	rCAG binder-1 37 | rCAG bind conf inactive | DNA CAG counter 7.8
COC(=O)C1=C(C)N(C)C(=NCc2ccc(C(F)(F)F)cc2)NC1c1cccc(F)c1 (configuration not stated)	none (no result: ABHD5 PLIN5 PPI)
O=C(Nc1ccc(C(=O)O)cc1)/C(=C/c1ccc2c(c1)OCO2)NC(=O)c1cccc(Br)c1	rCAG binder-1 50 | rCAG bind conf 41 | DNA CAG counter 10
CC1=C[C@]2(C[N+](Cc3ccccc3)=C(N)N2)n2c(=O)n(-c3ccccc3)c(=O)n2C1	none (no result: ABHD5 PLIN5 PPI)
COc1ccc(N(CC(=O)Nc2cccc(C(F)(F)F)c2)S(=O)(=O)c2c(C)[nH]c(=O)[nH]c2=O)cc1	rCAG binder-1 37 | rCAG bind conf inactive | DNA CAG counter 8.3
O=c1[nH]n2c(=O)c3c([nH]c2c1N=Nc1cccc(Cl)c1)CCC3	rCAG binder-1 85 | rCAG bind conf 73 | DNA CAG counter 31 | dCAG dye DR 8.4
COc1ccc(CC(=O)Nn2c(-c3ccccc3)nc3ccccc3c2=O)cc1	none
O=C(/C=C(\O)c1ccccc1)C(=O)NNC(=O)c1ccccc1	none
COc1ccc(-c2nn(-c3ccccc3)cc2/C=C(\CC(=O)O)c2nc3ccccc3s2)cc1OC	rCAG binder-1 53.3 | rCAG bind conf 63.5 | DNA CAG counter 21.6
C=CCOc1ccc(/C=C2\SC(=S)N(NS(=O)(=O)c3ccccc3)C2=O)cc1	rCAG binder-1 87.5 | rCAG bind conf 78.6 | DNA CAG counter 46.1
CC(/C=C/c1ccco1)=N\NC(=O)c1cc(Cl)ccc1O	rCAG binder-1 49 | rCAG bind conf 37 | DNA CAG counter 16
O=c1c2ccccc2oc2cc(-c3ccc4[nH]ccc4c3)ccc12	rCAG binder-1 35.5 | rCAG bind conf inactive | DNA CAG counter 10.7
CCOc1cc(C)c(Cl)cc1S(=O)(=O)NCc1ccco1	none
CCn1nc(C(=O)Nc2ccc(S(=O)(=O)Nc3nccs3)cc2)c2ccccc2c1=O	rCAG binder-1 42 | rCAG bind conf 56 | DNA CAG counter 18
Cc1ccc(Cn2c(=O)sc3ccccc3c2=O)cc1	none
O=C(NCc1ccccc1)[C@H]1CCCN1C(=O)[C@H]1CCCN1C(=O)c1ccccc1C(F)(F)F	none (no result: ABHD5 PLIN5 PPI)
COc1ccc(/C=C2\CC3(OC(=O)c4cccc(F)c4)CCCN2C3)cc1 (configuration not stated)	none (no result: ABHD5 PLIN5 PPI)
CCCN1C(=O)c2n[nH]c(C)c2C1c1ccc(Br)cc1 (configuration not stated)	none (no result: ABHD5 PLIN5 PPI)
COc1ccc(-c2n[nH]c(=S)n2-c2cc(OC)ccc2OC)cc1	none
COc1ccc(C(=O)/C(C#N)=N/Nc2cccc([N+](=O)[O-])c2)cc1	rCAG binder-1 44 | rCAG bind conf 52 | DNA CAG counter 13
O=C(NC1CCCC1)[C@@H]1CCCN1C(=O)[C@@H](NC(=O)N1CCOCC1)C1CCCCC1	none (no result: ABHD5 PLIN5 PPI)
Cc1ccc(S(=O)(=O)N2[C@@H](c3cccc(Cl)c3)C(C(=O)O)=CC[C@H]2c2ccc3c(c2)OCO3)cc1	rCAG binder-1 67 | rCAG bind conf 69 | DNA CAG counter 31
Cc1cc(N)n(-c2ccc(Oc3ccccc3)c(S(=O)(=O)O)c2)n1	rCAG binder-1 59.4 | rCAG bind conf 42.2 | DNA CAG counter 9.7
Cc1ccc([C@@H]2CC=C(C(=O)O)[C@H](c3ccccc3)N2S(=O)(=O)c2ccc(C)cc2)cc1	rCAG binder-1 56 | rCAG bind conf 59 | DNA CAG counter 22
CC1=NN(c2nc(-c3ccc(Cl)cc3)cs2)C(=O)C1	rCAG binder-1 57.9 | rCAG bind conf 73.4 | DNA CAG counter 39.1
CC(=O)CC[C@H]1CC[C@]2(CCCN(Cc3nccn3C)C2)O1	none (no result: ABHD5 PLIN5 PPI)
N#Cc1ccc(C(=O)Oc2coc(CSc3ncccn3)cc2=O)cc1	none (no result: rCAG binder-1, ABHD5 PLIN5 PPI)
C[C@H](O)[C@@H]1C(=O)N2CCc3c([nH]c4c(-c5ccccc5)cccc34)[C@@H]2C[C@@H]1N(C)C(=O)/C=C/c1ccccc1	none (no result: ABHD5 PLIN5 PPI)
Cc1ccccc1CN1[C@@H](C)[C@H](c2ccccc2)Oc2cccc(N3CCCC3)c2S1(=O)=O	none (no result: ABHD5 PLIN5 PPI)
Cc1cccc(N(CC(=O)N/N=C/c2ccc(C(=O)O)cc2)S(=O)(=O)c2ccccc2)c1C	rCAG binder-1 48.8 | rCAG bind conf inactive | DNA CAG counter 10.6
Cc1noc(NS(=O)(=O)c2ccc(NC(=O)COc3ccc(Cl)cc3Cl)cc2)c1C	rCAG binder-1 77.0 | rCAG bind conf 69.8 | DNA CAG counter 22.2 | dCAG dye DR inactive | dCAG TOPRO ctr 3.59 | rCAG binder-2 1.28
COc1ccc(Br)c2oc(S)cc(=O)c12	rCAG binder-1 40.7 | rCAG bind conf inactive | DNA CAG counter 7.6
O=C(Nc1cc(-c2ccccc2)sc1C(=O)O)c1cccc(F)c1	rCAG binder-1 73 | rCAG bind conf 70 | DNA CAG counter 33 | dCAG dye DR 4
O=C(Nc1cccc(C(=O)O)c1)/C(=C\c1ccc2c(c1)OCO2)NC(=O)c1ccc(Br)cc1	rCAG binder-1 43 | rCAG bind conf inactive | DNA CAG counter 6.9
COc1ccc(C(=O)N2C(=S)NC(=O)/C2=C\c2ccc(C)cc2)cc1	rCAG binder-1 64 | rCAG bind conf 66 | DNA CAG counter 31
O=C(Nc1ccc(F)cc1Cl)C1CCCN1S(=O)(=O)c1cccc2cccnc12 (configuration not stated)	none (no result: ABHD5 PLIN5 PPI)
CCCCCOc1ccc(C2C(C(=O)c3ccc(C)o3)=C(O)C(=O)N2c2cc(C)on2)cc1 (configuration not stated)	rCAG binder-1 36.2 | rCAG bind conf 49.5 | DNA CAG counter 15.2
